Screening data as filed in PubChem.
The list is not random: actives were taken first. Their share in the collection is about 22%.
CYP2C9 activ – human CYP2C9 activators, primary screen, biochemical, luminescence; activation factor at 5 µM; 96,000 tested, 1.4% active; Cytochrome P450 2C9 (Homo sapiens), P11712; recombinant CYP2C9, luciferin-H conversion; active compounds read high; factor 1 = untreated enzyme, 0 = blocked;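 active = activation factor of 2 or more for CYP2C9 at a 5 µM dose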;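 note: 0 = sulfaphenazole-blocked wells and 1 = vehicle-only wells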
Measles CPE – compounds protecting cells from measles virus cytopathic effect, primary screen, measles RdRp inhibitor project, single point, MLSMR library, absorbance; Measles virus-infected cells, CPE protection; protection (pct of control), % at 4 µM; 140,000 tested, 1.5% active; AID 841, 2007; in the data active = protection mostly above about 24%, no sharp cut-off; inactive = mostly below about 26%
CYP2C19 inh – blockers of cytochrome P450 2C19 activity – biochemical, luminescence, ADME assay, primary screen | P33261 | CYP2C19 Supersomes, luciferin-H EGE luminescence, 30 min | inhibition, % at 5 µM | 96,000 tested, 21% active | AID 778, 2007;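 active = CYP2C19 inhibition above a set limit at 5 µM in the primary screen, cut at about 50% in these data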;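 note: plate controls were negative control wells for no effect and 2.5 mM tranylcypromine positive control for full effect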
Target sequence (P33261 whole entry, looked up): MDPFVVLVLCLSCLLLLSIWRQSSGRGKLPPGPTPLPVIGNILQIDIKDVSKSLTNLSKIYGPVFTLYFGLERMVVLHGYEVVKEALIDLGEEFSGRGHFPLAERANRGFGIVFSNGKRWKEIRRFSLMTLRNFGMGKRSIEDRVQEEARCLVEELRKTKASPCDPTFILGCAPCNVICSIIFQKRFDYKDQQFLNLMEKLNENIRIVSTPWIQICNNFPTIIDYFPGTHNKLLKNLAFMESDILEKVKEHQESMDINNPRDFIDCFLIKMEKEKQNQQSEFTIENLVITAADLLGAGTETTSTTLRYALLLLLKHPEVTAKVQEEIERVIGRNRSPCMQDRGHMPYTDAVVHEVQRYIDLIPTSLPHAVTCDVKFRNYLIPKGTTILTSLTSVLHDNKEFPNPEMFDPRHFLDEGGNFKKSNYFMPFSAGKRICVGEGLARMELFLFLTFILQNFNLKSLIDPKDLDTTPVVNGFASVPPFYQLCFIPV
CYP2C9 inhib – blockers of cytochrome P450 2C9 activity – biochemical, luminescence, ADME assay, primary screen; CYP2C9 Supersomes, luciferin-H conversion; inhibition, % at 5 µM; 96,000 tested, 20% active; AID 777, 2007;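 active = blocking of liver enzyme CYP2C9 beyond about 50% at 5 µM, limit read from the data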
CYP2C19 activ – human CYP2C19 activators, primary screen, biochemical, luminescence | recombinant CYP2C19, luciferin-H EGE luminescence; active compounds read high; 0 = fully inhibited enzyme, 1 = untreated enzyme | activation factor at 5 µM | 96,000 tested, under 10 active | AID 1025, 2008;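 active = activation factor of at least 2 at 5 µM in the primary screen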;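 note: 0 = wells with 2.5 mM tranylcypromine and 1 = vehicle-only wells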
* hit, by the source's call; · = no result shown.

SMILES | CYP2C9 activ | Measles CPE | CYP2C19 inh | CYP2C9 inhib | CYP2C19 activ
CN(CCc1ccccn1)C(=O)CN(C)S(=O)(=O)c1ccc2c(c1)c(=O)n(C)c(=O)n2C | 0.7 | 2.4 | -13.1 | 25.3 | 1.1
COc1ccc(-n2cnnc2SCc2ncc(-c3ccccc3)o2)cc1 | 0.8 | 4.0 | 66.0* | 20.0 | 0.3
COc1ccc(-n2ncc(S(=O)(=O)c3ccccc3)c2-c2ccc(Cl)cc2)cc1 | 0.3 | 2.8 | 40.1 | 72.4* | 0.6
COc1ccc(C2C(C#N)=C(N)Oc3cc(C)n(Cc4ccncc4)c(=O)c32)cc1 (configuration not stated) | 0.3 | 3.4 | 61.9* | 71.6* | 0.4
Cc1c(Cl)cccc1NC(=O)CSc1nnc(CCNC(=O)OC(C)(C)C)o1 | 0.3 | 16.4 | 78.3* | 68.1* | 0.2
CN(C)S(=O)(=O)c1cccc(NC(=O)Cc2ccc(Cl)cc2)c1 | · | 7.0 | · | · | ·
O=C(CCCN1C(=O)c2ccccc2C1=O)Nc1c2c(nc3c1CCC3)CCC2 | 0.4 | 25.0 | -4.4 | 63.0* | 1
CCOC(=O)C1CCN(c2nc3ccccc3nc2C(C#N)C(=O)OC(C)C)CC1 (configuration not stated) | 0.8 | 12.1 | 91.6* | 17.4 | 0.1
O=C(Nc1ccc2c(c1)OCCO2)NC1(C(F)(F)F)Oc2ccccc2O1 | 1.1 | 11.3 | -12.5 | -7.9 | 1.1
CCOC(=O)N1CCN(C(=O)COc2ccc(Cl)cc2)CC1 | 1.1 | 6.4 | 38.1 | -13.0 | 0.6
O=S(=O)(c1ccccc1F)N1CCN(Cc2nc3ccccc3[nH]2)CC1 | 1.8 | 8.9 | 55.0* | -81.0 | 0.4
CCCn1c(CCc2ccccc2)nnc1SCC(=O)N1CCOCC1 | 1.2 | 10.6 | -14.3 | -19.4 | 1.1
Cc1ccc(NC(=O)c2oc3ccccc3c2NC(=O)c2ccc3c(c2)OCO3)cc1 | 0.5 | 3.1 | -11.8 | 50.7* | 1.1
CC1=C(C(=O)NC(C)c2ccc3c(c2)OCCO3)C2(CCC(C)CC2)OC1=O (configuration not stated) | · | 3.7 | · | · | ·
Cc1cc(N2CCN(c3ccccc3)CC2)n2nnnc2n1 | 0.8 | 17.3 | 2.0 | 15.9 | 1
COc1ccc(Cl)cc1N1CCN(CCNC(=O)Nc2ccccc2C)CC1 | 1.5 | 19.4 | -4.3 | -50.7 | 1
Cn1c(CC2C(=O)Nc3ccc(Br)cc32)nc2ccccc2c1=O (configuration not stated) | 0.2 | 2.8 | 45.1 | 81.9* | 0.5
COc1ccccc1CNC(=O)c1cccc(-c2ccc(C)c3ccccc23)n1 | · | 17.4 | · | · | ·
CCOC(=O)c1c(C)[nH]c(C)c1C(=O)CSc1nc2ccccc2n1CCOC | · | 7.3 | · | · | ·
CC1(C)C2CCC1(CS(=O)(=O)Nc1ccc(S(=O)(=O)NC3CCCCC3)cc1)C(=O)C2 (configuration not stated) | · | 14.2 | · | · | ·
CCOC(=O)C(C)c1nn(C)c(=O)c2ccccc12 (configuration not stated) | 0.8 | 2.1 | 67.0* | 15.4 | 0.3
CC(=O)N1CCN(C(=O)Cn2c(=O)oc3ccccc32)CC1 | 0.9 | 10.0 | 7.6 | 8.9 | 0.9
N=c1c2c(-c3ccccc3)c(-c3ccccc3)n(Cc3ccco3)c2ncn1Cc1ccccc1 | 0.8 | 9.8 | 26.3 | 18.6 | 0.7
CCCCC(=O)Nc1ccc(C(=O)N2CCC(C(=O)OCC)CC2)cc1 | 0.5 | 14.2 | 67.7* | 53.6* | 0.3
CCc1ccc(C2CC(c3ccccc3)n3ncnc3N2)cc1 (configuration not stated) | 0.5 | 23.0 | 88.4* | 48.2 | 0.1
SMILES | CYP2C9 activ | Measles CPE | CYP2C19 inh | CYP2C9 inhib | CYP2C19 activ
NC(=O)C1CCN(c2nc(C3CC3)nc3c2nnn3Cc2ccccc2)CC1 | 1 | 6.6 | 3.8 | 3.0 | 1
CCCc1nc2sc3c(c2c(=O)n1NC(=O)CCC(=O)O)CCCC3 | 1.1 | 4.4 | -7.5 | -8.1 | 1.1
COc1ccc(N2CCN(C(=O)c3ccc(S(=O)(=O)N4CCOCC4)cc3)CC2)cc1 | 1 | · | -0.3 | 0.9 | 1
O=C(Nc1ccc(Cl)c(Cl)c1)O/N=C/c1ccncc1 | · | 9.6 | · | · | ·
COc1ccccc1-c1cc(C(F)(F)F)nc(N2CCN(c3ccc(F)cc3)CC2)n1 | · | 7.0 | · | · | ·
Cc1ccc(S(=O)(=O)N(C)CC(=O)N2CCCc3ccccc32)cc1 | 2.7* | 12.3 | 29.5 | -172.4 | 0.7
O=C(Cn1nnc(-c2ccccc2)n1)OC1CCOC1=O (configuration not stated) | 0.9 | 9.0 | 13.1 | 8.2 | 0.9
Cc1cc(Nc2ccccc2)n(C(=O)c2ccc(Cl)cc2)n1 | · | 43.6* | · | · | ·
COCCn1c(=O)[nH]c2cc(C(=O)NCCN3CCN(c4cccc(Cl)c4)CC3)ccc2c1=O | · | 6.0 | · | · | ·
CC(C)n1nnnc1SCC(=O)Nc1ccc2c(c1)OCO2 | · | 4.8 | · | · | ·
Cc1cc(NC(c2cccnc2)c2c(C)[nH]c3ccccc23)no1 (configuration not stated) | 1 | 7.5 | 62.5* | 3.6 | 0.4
Cn1c(CO)cnc1SCc1ccc(Cl)cc1 | 0.8 | 7.7 | 83.6* | 17.4 | 0.2
O=C1C(Cc2ccccc2)C(c2ccccc2)N1c1ccccc1 (configuration not stated) | 1 | 10.5 | -0.4 | -1.1 | 1
Cc1nn(C)c(C)c1/C=C1/SC(=S)NC1=O | 0.8 | 3.5 | 0.4 | 23.4 | 1
CCCC(=O)Nc1ccc(Br)c(Cl)c1 | 0.7 | 18.8 | 60.1* | 31.5 | 0.4
C=CCn1cnc2scc(-c3ccc(CC)cc3)c2c1=O | 0.5 | 16.2 | 92.7* | 52.8* | 0.1
Cc1ccc(-c2nnc(/C=C/c3ccccc3)o2)cc1 | · | 23.5 | · | · | ·
CCOC(=O)Oc1ccc2oc(C)c(C(=O)OCCOC)c2c1 | 1 | 3.4 | 15.4 | -0.8 | 0.8
CCOC(=O)N1CCN(C(=O)CCSc2ccccc2)CC1 | 0.6 | 5.2 | 71.3* | 37.9 | 0.3
O=S(=O)(NC1c2cccc3cccc(c23)C1N1CCNCC1)c1ccccc1 (configuration not stated) | 0.8 | 8.2 | 55.8* | 19.0 | 0.4
CC1CCCN(CC(=O)Nc2ccc(S(=O)(=O)N3CCCCCC3)cc2)C1 (configuration not stated) | 0.4 | 6.7 | 26.5 | 62.1* | 0.7
CCN(CC)S(=O)(=O)c1ccc2c(c1)nc(SCn1nnc3ccccc3c1=O)n2CC | 0.3 | 4.9 | 19.8 | 68.1* | 0.8
CCN(CC(=O)NC1CCCC1)S(=O)(=O)c1ccc(C)cc1 | 1.2 | 0.3 | 26.0 | -22.8 | 0.7
O=C(N/N=C/C=C/c1ccco1)c1cccc([N+](=O)[O-])c1 | · | 1.3 | · | · | ·
Cc1ccc(S(=O)(=O)N2CCC(C(=O)NCc3cccnc3)CC2)cc1 | 0.8 | 8.4 | 20.8 | 22.3 | 0.8
SMILES | CYP2C9 activ | Measles CPE | CYP2C19 inh | CYP2C9 inhib | CYP2C19 activ
C=CCn1c(SCC(=O)Nc2ccccc2OC)nnc1-c1ccccn1 | · | 20.4 | · | · | ·
Clc1ccc(-n2ncc3c(NCCCn4ccnc4)ncnc32)cc1 | 0.1 | 3.2 | 94.6* | 92.6* | 0.1
COc1cccc(OC)c1-c1nn2c(-c3ccccc3Cl)nnc2s1 | 0.8 | 4.8 | 82.0* | 18.7 | 0.2
CC(=O)OCc1c(C(F)(F)F)nn(C)c1Oc1cccc(C(F)(F)F)c1 | 0.6 | 5.6 | 74.3* | 37.3 | 0.3
COc1ccccc1CN1CCN(C(=O)c2ccncc2)CC1 | 0.9 | 20.6 | 86.6* | 11.6 | 0.1
O=C(Nc1ccc2c(c1)OCO2)c1cccc2c1C(=O)N(Cc1cccnc1)C2 | 0.2 | 7.5 | 34.1 | 76.9* | 0.7
CC(=O)Nc1ccc(S(=O)(=O)N2CCOCC2)cc1 | · | 6.9 | · | · | ·
CCCCn1c(SCC(=O)c2ccccc2)nc2c1c(=O)[nH]c(=O)n2C | 0.3 | 16.4 | 43.0 | 70.5* | 0.6
